In PubChem BioAssay (Tox21) one finds Potency and outcome data, which are given here for 27 molecules.

Values without a mark were called inactive. Inconclusive results are not listed. Active and inactive are the calls of the source. Unless noted, the call rests on the fitted dose curve; in most records, active means well fitted curve in the direction sought with a large enough effect in the repeat runs; inconclusive means weak or mixed curves; inactive means no such curve, though single readings can be large; an effect the other way counts as inactive or inconclusive.

Assay [1] addresses Progesterone receptor (Homo sapiens) (UniProt P06401). As to the kind of experiment: qHTS assay to identify small molecule agonists of the progesterone receptor (PR) signaling pathway (AID 1346784; calls by dose curve; further: nearly all actives have a fitted effect of over 30% in size). Put shortly: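 The screen uses PR-UAS-bla HEK 293T cells in charcoal-stripped serum (2%). Compounds are applied for 16 hr at 37C after a 6 hr pre-incubation, and reporter activity is detected with a FRET beta-lactamase substrate after 2 hr at room temperature.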

The target is the same in assay [2]. Nature of the assay: qHTS assay to identify small molecule antagonists of the progesterone receptor (PR) signaling pathway (AID 1346795; active means well fitted inhibition curve with a large enough effect in the signal ratio in the repeat runs, not every such curve was filed as active; the % refers to the signal ratio; further: potency means the concentration at half of the fitted maximal effect). Put shortly: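 After 6 hr plating at 37C in 2% stripped-serum medium, PR-UAS-bla HEK293T cells got compounds, then 1 nM R5020. Sixteen hours later, LiveBLAzer substrate was applied for 2 hr at room temperature and fluorescence was recorded.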
For orientation: qHTS replaces the single test concentration by a dilution series.

The nature of assay [3]: qHTS assay to identify small molecule antagonists of the progesterone receptor (PR) signaling pathway - cell viability counter screen (AID 1346798). Further: series mostly up to about 92 µM; nearly all actives have a fitted effect of over 50% in size. Put shortly: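 Viability was determined by ATP-based luminescence (CellTiter-Glo) in PR-UAS-bla HEK293T cells cultured in 2% charcoal-stripped serum and incubated 16 hr with compounds under R5020 stimulation.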
Assay [4] can be described thus: qHTS assay to identify small molecule antagonists of the TGF-beta/Smad signaling pathway - cell viability counter screen (AID 1346824). Further: nearly all actives have a fitted effect of over 50% in size. Put shortly: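 Cytotoxicity counter-screen run in the same wells as the beta-lactamase Smad reporter read: CellTiter-Glo luminescence after 30 min at room temperature. HEK 293T SBE-bla cells had 5 hr compound exposure at 37 C with TGF-beta1 (0.25 ng/mL stock).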

The nature of assay [5]: qHTS assay to identify small molecule agonists of the TGF-beta/Smad signaling pathway (AID 1346859; active means well fitted activation curve with a large enough effect in the signal ratio in the repeat runs, not every such curve was filed as active; the % refers to the signal ratio; further: series mostly up to about 77 µM). Put shortly: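 Dual-wavelength fluorescence (460/530 nm emission) quantified beta-lactamase expression under the Smad binding element in HEK 293T cells following 5 hr compound treatment at 37 C.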
In assay [6] the target is Thyrotropin-releasing hormone receptor (Homo sapiens) (UniProt P34981). Nature of the assay: qHTS assay to identify small molecule antagonists of the thyrotropin-releasing hormone receptor (TRHR) signaling pathway (AID 1346877; active means well fitted inhibition curve with a large enough effect in the repeat runs, not every such curve was filed as active; further: series mostly up to about 51 µM). Put shortly: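 TRHR-expressing HEK293 cells were seeded, cultured 18 h at 37 °C, then loaded with calcium dye for 2 h. Compounds were pre-incubated 5 min at room temperature before 1 nM TRH (final) was added, and kinetic fluorescence was recorded for 3 min.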

Assay [7] has the same target. As to the kind of experiment: qHTS assay to identify small molecule agonists of the thyrotropin-releasing hormone receptor (TRHR) signaling pathway (AID 1346891; calls by dose curve; further: series mostly up to about 58 µM). Put shortly: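 Kinetic fluorescence (3 min, 1 s intervals) reported intracellular calcium after compound transfer onto TRHR-Hek293 cells pre-loaded with dye for 2 h at 37 °C.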
Assay [8] is described as follows: Human pregnane X receptor (PXR) small molecule agonists, qHTS cell viability counter screen (AID 1346977). Further: nearly all actives have a fitted effect of over 50% in size. Further: potency means the concentration at half of the fitted maximal effect. Put shortly: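 HepG2 cells stably carrying the PXR-Luc reporter are cultured with 5% charcoal-stripped FBS and treated with compounds for 24hr. CellTiter-Fluor is added at 23hr and fluorescence is read after 1hr.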
Assay [9] is described as follows: qHTS assay to identify small molecule agonists of the progesterone receptor (PR) signaling pathway - cell viability counter screen (AID 1346799; calls by dose curve; further: nearly all actives have a fitted effect of over 45% in size). Put shortly:
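Viability was scored by ATP luminescence (CellTiter-Glo, 30 min, room temperature) in the same wells used for the reporter readout, after 16 hr compound exposure of PR-UAS-bla HEK293T cells.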

Assay [10] is described as follows: qHTS assay to identify small molecule agonists of the TGF-beta/Smad signaling pathway - cell viability counter screen (AID 1346829). Further: top concentration of the series differs between compounds; nearly all actives have a fitted effect of over 45% in size. Put shortly:
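Luminescence from CellTiter-Glo, read after a 30 min room-temperature incubation, gives cell viability of SBE-bla HEK 293T cells treated 5 hr with compounds at 37 C.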

Chain of Thyrotropin-releasing hormone receptor (Homo sapiens) (P34981 whole entry, looked up): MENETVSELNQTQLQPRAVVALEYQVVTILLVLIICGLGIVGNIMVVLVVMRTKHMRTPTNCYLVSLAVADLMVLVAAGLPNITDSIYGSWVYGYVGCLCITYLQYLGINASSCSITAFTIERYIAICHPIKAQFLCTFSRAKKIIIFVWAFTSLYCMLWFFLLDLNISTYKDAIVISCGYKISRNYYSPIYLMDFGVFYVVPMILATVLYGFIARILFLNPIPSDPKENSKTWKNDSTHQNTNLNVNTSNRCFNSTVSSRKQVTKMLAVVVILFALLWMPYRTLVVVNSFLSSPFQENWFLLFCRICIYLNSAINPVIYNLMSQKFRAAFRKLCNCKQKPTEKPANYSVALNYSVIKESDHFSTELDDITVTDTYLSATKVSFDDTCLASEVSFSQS
Chain of Progesterone receptor (Homo sapiens) (P06401 whole entry, looked up): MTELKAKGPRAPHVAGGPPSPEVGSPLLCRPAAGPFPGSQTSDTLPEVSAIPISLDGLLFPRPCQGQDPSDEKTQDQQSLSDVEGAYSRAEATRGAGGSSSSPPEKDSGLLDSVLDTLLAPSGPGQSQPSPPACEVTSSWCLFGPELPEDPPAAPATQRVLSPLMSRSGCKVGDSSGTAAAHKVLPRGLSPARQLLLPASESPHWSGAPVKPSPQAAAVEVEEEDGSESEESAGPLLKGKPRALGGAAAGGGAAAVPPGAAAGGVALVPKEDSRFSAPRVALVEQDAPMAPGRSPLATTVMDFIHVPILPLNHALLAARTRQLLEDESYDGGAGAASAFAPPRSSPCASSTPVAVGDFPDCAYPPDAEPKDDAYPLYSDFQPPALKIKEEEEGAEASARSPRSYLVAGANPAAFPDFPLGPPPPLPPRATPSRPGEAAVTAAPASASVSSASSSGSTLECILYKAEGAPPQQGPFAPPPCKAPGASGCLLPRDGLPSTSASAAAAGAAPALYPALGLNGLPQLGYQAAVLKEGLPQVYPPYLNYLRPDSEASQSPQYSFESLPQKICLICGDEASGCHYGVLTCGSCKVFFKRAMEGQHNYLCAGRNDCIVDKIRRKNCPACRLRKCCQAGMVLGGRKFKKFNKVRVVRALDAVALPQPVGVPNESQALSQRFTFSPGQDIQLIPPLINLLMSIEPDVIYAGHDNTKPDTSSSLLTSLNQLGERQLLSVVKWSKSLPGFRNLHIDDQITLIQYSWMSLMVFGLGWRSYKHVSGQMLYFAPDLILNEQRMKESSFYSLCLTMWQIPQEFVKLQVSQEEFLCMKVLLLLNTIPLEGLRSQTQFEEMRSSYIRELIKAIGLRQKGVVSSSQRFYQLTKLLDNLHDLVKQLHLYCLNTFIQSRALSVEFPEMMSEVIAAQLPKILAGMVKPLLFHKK

`CCCNC(C)(C)COC(=O)c1ccccc1`: the Potency result in assay [1], in assay [2], in assay [3], in assay [7] and in assay [8] was “inactive” throughout. Besides, the call in assay [4], in assay [5] and in [6] was inactive.

Take `CN1CCN(C2=Nc3cc(F)ccc3Cc3ccccc32)CC1`: the Potency result in assay [1], in assay [9] and in [7] was “inactive” throughout. Moreover, in assay [2], the Potency was 18.8 µM (active). The outcome in assay [4], in assay [10], in assay [5] and in assay [6] was inactive.

As for `CCc1cc(Cl)c(OC)c(C(=O)NC[C@@H]2CCCN2CC)c1O`, the Potency entry in [1], in [2], in [3] and in assay [8] was “inactive” in each case. For the same molecule, the molecule was classed as inactive in assay [4], in assay [10] and in [5].

With `Cc1cn([C@@H]2O[C@H](CO)[C@@H](O)[C@@H]2F)c(=O)[nH]c1=O`, the Potency entry in assay [1], in assay [2], in assay [3], in assay [7] and in assay [8] was “inactive” each time. The outcome in assay [4], in [10], in assay [5] and in [6] was inactive.

Turning to `Cc1ccc([N+](=O)[O-])c(N)c1`, the Potency entry in assay [1], in [9] and in assay [7] was “inactive” in each case. Besides, the Potency in assay [2] was 59.6 µM (active). The call in assay [4], in assay [10], in assay [5] and in assay [6] was inactive.

For the molecule `COC(=O)N[C@H](C(=O)N[C@@H](Cc1ccccc1)[C@@H](O)CN(Cc1ccc(-c2ccccn2)cc1)NC(=O)[C@@H](NC(=O)OC)C(C)(C)C)C(C)(C)C`, the Potency result in assay [1], in assay [2], in assay [3], in [7] and in assay [8] was “inactive” each time. Besides, the call in [4], in assay [10], in [5] and in assay [6] was inactive.

As for `CCOc1ccccc1N`, the Potency entry in assay [1], in assay [2], in assay [3] and in [8] was “inactive” in each case. The molecule was called inactive in assay [4], in assay [10] and in assay [5].

On to `CCN[C@H]1CN(CCCOC)S(=O)(=O)c2sc(S(N)(=O)=O)cc21`, for which the Potency result in [1], in assay [2], in assay [3], in assay [7] and in assay [8] was “inactive” each time. Further, the molecule was called inactive in assay [4], in assay [10], in assay [5] and in [6].

As to `CCOc1ccc(NS(=O)(=O)c2ccc(N)cc2)nn1`, the Potency entry in [1], in [2], in assay [3] and in assay [8] was “inactive” in each case. The call in [4], in [10] and in [5] was inactive.

`COc1ccc(S(=O)(=O)Nc2nnc(CC(C)C)s2)cc1`: the Potency entry in assay [1], in [2] and in assay [7] was “inactive” in each case. For the same molecule, the molecule was called inactive in assay [4], in assay [5] and in assay [6].

In the case of `c1ccc(CN(CC2=NCCN2)c2ccccc2)cc1`, the Potency result in assay [1] and in [3] was “inactive” each time. Further, the molecule was classed as inactive in assay [4], in assay [10] and in [5].

With `CCOC(=O)c1cc(=O)c2c(OCC(COc3cccc4oc(C(=O)OCC)cc(=O)c34)OC(=O)[C@@H](N)CCCCN)cccc2o1`, the Potency entry in [1], in assay [2] and in [9] was “inactive” each time. In addition, the result in assay [4] and in assay [5] was inactive.

Take `CCCC1CCC(=O)O1` (stereo not drawn): the Potency entry in [1], in assay [3], in [9], in [7] and in assay [8] was “inactive” in each case. The result in [4], in [10], in assay [5] and in [6] was inactive.

Take `CC(=O)O[C@H]1CC[C@@]2(C)C(=CC[C@@H]3[C@@H]2CC[C@]2(C)C(C(C)=O)=CC[C@@H]32)C1`: the Potency result in assay [1], in [3], in assay [9] and in assay [7] was “inactive” each time. Besides, the result in assay [4], in assay [10] and in assay [6] was inactive.

Turning to `O=C(O[C@@H](C(=O)O)[C@@H](OC(=O)c1ccccc1)C(=O)O)c1ccccc1`, the Potency result in [1], in assay [2] and in assay [9] was “inactive” in each case. Moreover, the molecule was called inactive in [4] and in assay [5].

Consider `NCCCN1CCN(CCCN)CC1`, for which the Potency result in assay [1], in assay [2] and in [7] was “inactive” in each case. Further, the molecule was called inactive in assay [4], in [10], in [5] and in [6].

For the molecule `CC1=CC(=O)CC(C)(C)C1=O`, the Potency result in [1], in assay [3], in assay [9], in assay [7] and in [8] was “inactive” in each case. Also, the call in assay [4], in assay [10], in [5] and in assay [6] was inactive.

Consider `O=c1[nH]cnc2c1ncn2[C@@H]1O[C@H](CO)[C@@H](O)[C@H]1O`, for which the Potency entry in assay [1], in [3], in assay [9], in assay [7] and in assay [8] was “inactive” in each case. For the same molecule, the molecule was classed as inactive in assay [4], in assay [10], in assay [5] and in assay [6].

For `CC(C)C[C@H](NC(=O)OCC1c2ccccc2-c2ccccc21)C(=O)O`, the Potency result in [1], in assay [3] and in assay [9] was “inactive” in each case. Moreover, the molecule was called inactive in assay [4] and in assay [10].

Turning to `CC(C)=CCC[C@](C)(O)[C@@H]1CC=C(C)CC1`, the Potency result in assay [1], in assay [2], in assay [9] and in assay [8] was “inactive” throughout. Further, the result in assay [4], in assay [10] and in assay [5] was inactive.

In the case of `O=C1C=CC(=O)O1`, the Potency entry in assay [1], in assay [3], in assay [9], in assay [7] and in assay [8] was “inactive” each time. Besides, the outcome in assay [4], in assay [10], in [5] and in [6] was inactive.

Take `COC(=O)c1ccc(OC)cc1`: the Potency result in assay [1], in assay [2], in assay [7] and in assay [8] was “inactive” each time. The molecule was classed as inactive in assay [4], in assay [10], in [5] and in [6].

For the molecule `O=Cc1ccc(O)c(O)c1O`, the Potency result in assay [1], in assay [3] and in [7] was “inactive” in each case. In addition, the molecule was called inactive in [4], in assay [10], in assay [5] and in assay [6].

Turning to `CCOC(=O)NCCC[Si](OCC)(OCC)OCC`, the Potency entry in assay [1], in assay [2], in [9], in assay [7] and in [8] was “inactive” in each case. Also, the result in assay [4], in [5] and in assay [6] was inactive.

For `O=C(C(Cl)Cl)N1CCOC12CCCCC2`, the Potency result in [1], in [3], in assay [9] and in assay [7] was “inactive” each time. For the same molecule, the call in assay [4], in assay [10], in assay [5] and in assay [6] was inactive. Moreover, the Potency in assay [8] was 61.1 µM (active).

As to `O=C1N(c2ccccc2)c2ccccc2C1(Cc1ccncc1)Cc1ccncc1`, the Potency result in assay [1], in assay [3], in assay [9], in assay [7] and in assay [8] was “inactive” throughout. Also, the call in [4], in assay [10], in [5] and in [6] was inactive.

Take `O=CCCc1ccccc1`: the Potency result in assay [1], in assay [2], in assay [9] and in assay [8] was “inactive” throughout. Further, the molecule was classed as inactive in assay [4], in assay [10] and in [5].
